The text below walks through data of PubChem BioAssay AID1305 (SRMLSC, 2008).

Fewer than 10 of roughly 1,200 compounds were called active. No rule for the calls is given here. These entries were drawn from the full list.

This test in a line: 5-FOA growth of efflux-deficient control yeast, dose response, counter-screen for RAM network inhibitor project, S. cerevisiae, OD615 (AID 1305).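 Also: plate controls were vehicle for no effect and reference inhibitor for full effect.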 To be noted: S. cerevisiae efflux-deficient reporter strain, 5-FOA growth OD615, 2 days, hits give high values; at 100 µM unless noted. (A counterscreen serves to expose hits that act by an unwanted route or on another target.)
For `COc1ccc(C2C=C(c3ccc(Br)cc3)Nc3nc(NS(C)(=O)=O)nn32)cc1` (stereo unspecified), the max inhibition is 3.37% (inactive).

Consider `CCCNC(=O)OC[C@H]1O[C@H](CCO/N=C/[C@@H](NS(=O)(=O)c2ccc(C)cc2)[C@H](C)/C=C/CC(=O)OC)C=C[C@@H]1Oc1ccc(OC)cc1`, for which the max inhibition is 1.46% [at 50 µM] (inactive).

Turning to `Fc1ccc(CSc2nnc(-c3cc4c(s3)-c3ccccc3CC4)o2)cc1`, the max inhibition is 4.57% (inactive).

For `O=C(CSc1nc(-c2ccccc2)cs1)Nc1cccc([N+](=O)[O-])c1`, the max inhibition is 3.34% (inactive).

Turning to `COc1ccc(OC)c(C2C3=C(N=c4s/c(=C\c5cccc(O)c5)c(=O)n42)c2ccccc2CC3)c1` (stereo unspecified), the max inhibition was 2.51% [setting not given] (inactive).

On to `CCCC(C(=O)n1nc(C)cc1C)C(NS(=O)(=O)c1ccc(C)cc1)c1ccccc1` (stereo unspecified), for which the max inhibition was 2.29% [at 1.563 µM] (inactive).

Regarding `O=C(NCc1ccccc1)[C@H]1C[C@@H]1[C@H](NP(=O)(c1ccccc1)c1ccccc1)c1ccccc1`, the max inhibition is 2.82% (inactive).

As for `COC(=O)c1ccc(C2C(Oc3ccccc3C)C(=O)N2CCc2ccc(OC)c(OC)c2)cc1` (stereo unspecified), the max inhibition is 3.17% (inactive).

Turning to `CC1CCN(C(=S)c2ccc(-c3ccc(Cl)cc3Cl)o2)CC1`, the max inhibition is 4.91% (inactive).

Take `COc1ccc(/C=C/C(=O)OCC(=O)Nc2cccc(Oc3ccccc3)c2)c(OC)c1`: the max inhibition is 3.76% (inactive).

With `COc1ccc(C)cc1NC(=O)C(Sc1ccccc1)c1ccccc1` (stereo unspecified), the max inhibition is 4.82% (inactive).

Regarding `NS(=O)(=O)c1ccc(NC(=S)NC(=O)c2cccc(Br)c2)cc1`, the max inhibition is 2.4% [at 1.563 µM] (inactive).

On to `COc1ccc(C(=O)NC(=S)Nc2ccc(N3CCCC3)cc2)cc1OC`, for which the max inhibition was 1.3% [setting not given] (inactive).

In the case of `C=CCc1ccccc1OCC(=O)N/N=C/c1ccccc1OCC`, the max inhibition was 1.41% (inactive).

`Clc1ccccc1CSc1nnc(-c2ccco2)c(-c2ccco2)n1`: the max inhibition was 7.87% (inactive).

As to `O=C(NCc1ccccc1)C1=C[C@@H](C2CCCCC2)C[C@@H](OCc2ccc(CO)cc2)O1`, the max inhibition is 5.02% (inactive).

As to `CCOC(=O)c1c(C)nc2c(c1C)c(=O)oc1ccccc12`, the max inhibition was 1.3% [at 25 µM] (inactive).

As to `Cc1cccc(N2CCN(C(=O)c3cnn4c(C(F)F)cc(-c5ccccc5)nc34)CC2)c1C`, the max inhibition was 2.51% (inactive).

In the case of `Cc1ccc(CCC(=O)Nc2ncc(Cc3cc(Cl)ccc3Cl)s2)o1`, the max inhibition was 2.81% (inactive).

`O=C(CSCc1ccc(Br)cc1)Nc1ccc(S(=O)(=O)N2CCCCCC2)cc1`: the max inhibition was 2.51% (inactive).

Take `COC(=O)CCSc1cc([N+](=O)[O-])cc2c1c(C1OCCS1)nn2-c1ccccc1` (stereo unspecified): the max inhibition was 4.89% [at 12.5 µM] (inactive).

For the compound `COc1ccc(OCCCn2cccc2/C=C2/C(=N)N3OC(C)=CC3=NC2=O)cc1`, the max inhibition was 3.93% (inactive).

Consider `O=[N+]([O-])c1ccc2oc(-c3cccc(O)c3)nc2c1`, for which the max inhibition is 5.09% [at 25 µM] (inactive).

As for `CC(C)=CCCC1(C)C=Cc2c(ccc3c2[nH]c2cc(O)c(C)cc23)O1` (stereo unspecified), the max inhibition was 2.74% (inactive).

`Cc1ccc(C(=O)c2c(NC(=O)c3ccccc3)sc(C)c2C)cc1`: the max inhibition was 2.97% [setting not given] (inactive).

With `CSc1ccccc1-c1nnc(-c2ccc(Cl)cc2)o1`, the max inhibition was 2.32% [at 50 µM] (inactive).
